RecA splice inh: Mtb RecA intein splicing inhibition; P9WHJ3; cell-free RecA intein splicing, fluorescence; inhibition, % (concentration not given with the values); hit rate 0.75% among 290,000; AID 2221; in the data active = inhibition above about 30%; inconclusive = no clear call, values can overlap the other calls
Rv3671c inh: inhibits the M. tuberculosis serine protease Rv3671c | hit rate 0.048% among 320,000 | inhibition, % at 5.96 µM | P9WHR9; in the data active = inhibition above about 38%;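 note: extracellular domain of Rv3671c used as enzyme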
Target sequence (P9WHR9 whole entry, looked up, the tested form may be a part): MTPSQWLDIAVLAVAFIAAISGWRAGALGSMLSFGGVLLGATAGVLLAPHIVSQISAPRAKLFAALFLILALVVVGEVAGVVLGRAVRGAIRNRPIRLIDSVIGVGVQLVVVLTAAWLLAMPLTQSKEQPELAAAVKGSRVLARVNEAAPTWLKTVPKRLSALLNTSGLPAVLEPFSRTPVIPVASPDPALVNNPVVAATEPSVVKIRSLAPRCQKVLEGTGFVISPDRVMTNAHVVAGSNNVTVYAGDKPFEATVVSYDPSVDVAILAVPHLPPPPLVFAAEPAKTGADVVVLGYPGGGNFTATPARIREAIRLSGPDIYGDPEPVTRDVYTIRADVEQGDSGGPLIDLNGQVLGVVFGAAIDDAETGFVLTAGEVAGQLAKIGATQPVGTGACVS
Mtb BioA inh: blocks M. tuberculosis BioA enzyme activity; purified M. tuberculosis BioA enzyme, plate reader; inhibition, % at 9.99 µM; hit rate 0.096% among 360,000; in the data active = inhibition above about 40%; inconclusive = no clear call, values can overlap the other calls
UGM FP inh: blocks M. tuberculosis UGM enzyme; P9WIQ1; purified UGM, fluorescence polarization probe displacement; inhibition, % at 10 µM; hit rate 0.06% among 320,000; AID 504406; in the data active = inhibition above about 10%, passing the limit was not always enough; inconclusive = no clear call, values can overlap the other calls
FadD28 FP inh: blocks FadD28 binding to the bisubstrate probe; AID 588549; inhibition, % at 12.5 µM; hit rate 0.22% among 360,000; fluorescence polarization; in the data active = inhibition above about 8.5%, passing the limit was not always enough; inconclusive = no clear call, values can overlap the other calls
Yp Topo-I inh: Y. pestis Topo-I inhibition via cleavage products | hit rate 0.064% among 360,000 | activity, % at 10 µM | Y. pestis Topo-I cleavage product accumulation, plate reader; in the data active = activity above about 50%, passing the limit was not always enough; inconclusive = no clear call, values can overlap the other calls
GFP chromo cs: counter-screen GFP chromophore formation inhibition | shares compounds with RecA splice inh | cell-free GFP chromophore formation, fluorescence | EC50, µM | hit rate 83% among 2,100; call rule not given here
Large screens that a line does not name were inactive (follow-up assays come after a bar, where shown). This is a sample that favours compounds with a hit; in the whole collection about 0.82% have one here.

CC(CCc1ccccc1)NC(=O)COC(=O)c1ccc(S(C)(=O)=O)c([N+](=O)[O-])c1 (centres undefined)	RecA splice inh 55.4 (no result: Mtb BioA inh) | GFP chromo cs 31.9
CCOC(=O)C1=C(C)NC2(O)c3ccccc3C(=O)C12O (centres undefined)	RecA splice inh 32.9 | GFP chromo cs 27.7
CNc1nc(-c2ccccn2)nnc1-c1ccccc1	none
C[C@@H]1CN([C@H](C)CO)C(=O)c2cc(NC(=O)c3ccccc3)ccc2O[C@@H](C)CCCCO[C@@H]1CN(C)Cc1ccc(C(=O)O)cc1	none (no result: RecA splice inh, Rv3671c inh, UGM FP inh, FadD28 FP inh, Yp Topo-I inh)
C[C@@H]1CN([C@@H](C)CO)C(=O)Cc2cc(NS(=O)(=O)c3cccs3)ccc2O[C@@H]1CN(C)S(=O)(=O)c1ccccc1	none (no result: RecA splice inh, Rv3671c inh, UGM FP inh, FadD28 FP inh, Yp Topo-I inh)
CCn1c(=O)c([N+](=O)[O-])c(NCCN(C)C)c2ccccc21	none (no result: Mtb BioA inh)
CC(=O)Nc1ccc(NC(=O)CSc2ncc(C(=O)Nc3ccccc3)c(=O)n2C)cc1	RecA splice inh 31.4 | GFP chromo cs 0.115
CC(C)NC(=S)NC1(C)CCS(=O)(=O)C1 (centres undefined)	RecA splice inh 47.6 (no result: Mtb BioA inh) | GFP chromo cs inactive
Cc1ccc(F)cc1S(=O)(=O)N[C@@H]1CCN(Cc2cccc3[nH]ccc23)C1	none (no result: RecA splice inh, Rv3671c inh, UGM FP inh, FadD28 FP inh, Yp Topo-I inh)
O=C1C=C(Nc2cccc3cccnc23)c2ccccc2C1=O	RecA splice inh 90.1 | GFP chromo cs 3.59
COc1ccc(-c2c[n+]3c4n2CCCCC4=C(c2ccc(Br)cc2)C3)cc1	none
Cc1ccccc1S(=O)(=O)N1CC[C@@H]2[C@H](CO)Nc3ccc(C#Cc4ccccc4)cc3[C@@H]21	none (no result: RecA splice inh, Rv3671c inh, UGM FP inh, FadD28 FP inh, Yp Topo-I inh)
Oc1ccc(/C=N/Nc2ccnc3cc(Cl)ccc23)c(O)c1O	none (no result: RecA splice inh)
CCOC(=O)c1c(CC(C)C)csc1NC(=O)C(C)C	none
O=C1C=C(Nc2ccccc2C(=O)O)c2ccccc2C1=O	RecA splice inh 96.7, FadD28 FP inh inconclusive | GFP chromo cs 2.47
C[C@H]1CN([C@@H](C)CO)C(=O)c2cc(NS(=O)(=O)c3ccc(F)cc3)ccc2O[C@H]1CN(C)Cc1ccc(C(=O)O)cc1	none (no result: RecA splice inh, Rv3671c inh, UGM FP inh, FadD28 FP inh, Yp Topo-I inh)
CC1=NN(CCC#N)C(=O)/C1=C/c1ccc(N(C)C)cc1	RecA splice inh 48.2 | GFP chromo cs 10.7
COc1cccc(C(=O)Nc2nc(SCc3ccc(Cl)cc3)n[nH]2)c1	RecA splice inh 39.2 | GFP chromo cs inactive
O=C(NC1CC1)c1ccc(-c2ccc3nccn3c2)cc1	none (no result: RecA splice inh, Rv3671c inh, UGM FP inh)
COc1cc(C(NC(C)=O)NC(C)=O)ccc1OCc1ccccc1	none (no result: Mtb BioA inh)
Nc1ccc(Nc2ccccc2N)cc1	RecA splice inh 58.3 (no result: Mtb BioA inh) | GFP chromo cs 19.7
CC(C)CCn1c(Sc2nc3ccccc3o2)nc2c1c(=O)[nH]c(=O)n2C	RecA splice inh 31.1 | GFP chromo cs 5.03
O=C(C[C@H]1C[C@@H]2c3cc(NS(=O)(=O)c4ccc(F)cc4)ccc3O[C@@H]2[C@H](CO)O1)NCc1ccncc1	none (no result: RecA splice inh, Rv3671c inh, UGM FP inh, FadD28 FP inh, Yp Topo-I inh)
CO[C@@H]1CN(C)C(=O)c2cc(NC(=O)c3ccccc3)ccc2OC[C@@H](C)N(C(C)=O)C[C@H]1C	none (no result: RecA splice inh, Rv3671c inh, UGM FP inh, FadD28 FP inh, Yp Topo-I inh)
Cc1ccc(NC(=O)CSc2ncc(-c3ccccc3)n2C(=O)c2ccccc2)cc1	RecA splice inh 54.3 | GFP chromo cs 1.22
N#CC1=C(N)Oc2n[nH]c(-c3ccc(F)cc3)c2C1c1cccc(OC(=O)N2CCOCC2)c1 (centres undefined)	RecA splice inh 79.9 | GFP chromo cs 11.2
CCOC(=O)c1c(CC(C)C)csc1NC(=O)CCl	RecA splice inh 51.7 | GFP chromo cs inactive
O=C1C=C(Nc2ccccc2)c2ccccc2C1=O	RecA splice inh 69.6 (no result: Rv3671c inh, Mtb BioA inh, UGM FP inh) | GFP chromo cs 0.85
CCOC(=O)C(C(=O)OCC)c1cc(Br)c2noc3c2c1C(=O)c1ccccc1-3	RecA splice inh 82.1 (no result: Mtb BioA inh) | GFP chromo cs 3.3
C[C@@H]1CN([C@@H](C)CO)C(=O)c2cc(NC(=O)Cc3ccccc3)ccc2O[C@@H](C)CCCCO[C@@H]1CN(C)CC1CCCCC1	none (no result: RecA splice inh, Rv3671c inh, UGM FP inh, FadD28 FP inh, Yp Topo-I inh)
CC(=O)N1C(=O)C2(C(C#N)=C(N)Oc3c2c(C)nn3-c2ccccc2)c2ccccc21 (centres undefined)	RecA splice inh 54.7 | GFP chromo cs 5.81
CO[C@@H]1CN(C)C(=O)c2cc(NC(=O)C3CC3)ccc2OC[C@@H](C)NC[C@@H]1C	none (no result: RecA splice inh, Rv3671c inh, UGM FP inh, FadD28 FP inh, Yp Topo-I inh)
C[C@@H]1CN([C@H](C)CO)C(=O)c2cc(NS(=O)(=O)c3ccccc3)ccc2O[C@@H]1CN(C)Cc1ccncc1	none (no result: RecA splice inh, Rv3671c inh, UGM FP inh, FadD28 FP inh, Yp Topo-I inh)
Cc1noc(C)c1NC(=O)N(C)C[C@@H]1Oc2ccc(NS(=O)(=O)c3c(C)noc3C)cc2CC(=O)N([C@@H](C)CO)C[C@@H]1C	none (no result: RecA splice inh, Rv3671c inh, UGM FP inh, FadD28 FP inh, Yp Topo-I inh)
Cc1ccccc1N1C(=O)C(Cl)=C(N2CCOCC2)C1=O	RecA splice inh 59.2 | GFP chromo cs 12.2
CO[C@@H]1CN(C)C(=O)c2ccc(NS(=O)(=O)CC(F)(F)F)cc2OC[C@H](C)N(C)C[C@H]1C	none (no result: RecA splice inh, Rv3671c inh, UGM FP inh, FadD28 FP inh, Yp Topo-I inh)
COc1ccc(C2C(=O)NN=C2C)cc1 (centres undefined)	none (no result: RecA splice inh, Rv3671c inh, Mtb BioA inh, UGM FP inh)
CN(C)C(=O)c1cccc(-c2ccc3c(c2)[C@H]2[C@H](CCN2C(=O)c2ccccc2F)[C@H](CO)N3)c1	none (no result: RecA splice inh, Rv3671c inh, UGM FP inh, FadD28 FP inh, Yp Topo-I inh)
N#Cc1c(Cl)c(Cl)c2nnc(-c3ccc(Br)cc3)n2c1Cl	RecA splice inh 49.0 (no result: Mtb BioA inh, FadD28 FP inh, Yp Topo-I inh) | GFP chromo cs 5.15
O=c1c2ccccc2nc2n1CCCCC2	none
O=C1NCCCC2c3c(cc(Br)c(O)c3Br)OC12N1CCCCC1 (centres undefined)	RecA splice inh 37.6 | GFP chromo cs 5.45
CC(C)C(=O)Nc1ccc(COc2ccccc2CN(Cc2ccccc2)C(=O)OC(C)(C)C)cc1	none (no result: RecA splice inh, Rv3671c inh, UGM FP inh)
COc1ccc2ccc3c(c2c1)N=C[C@]1(O3)N(C)c2ccccc2C1(C)C	RecA splice inh 89.2 | GFP chromo cs 12.2
CCN(CC)c1ccc(N)cc1	none (no result: RecA splice inh)
O=C1CC(CSc2ccc(Cl)cc2)=NN1	RecA splice inh 90.9 | GFP chromo cs 8.78
CCCc1noc2c1C(c1ccoc1)C(C#N)=C(N)N2 (centres undefined)	RecA splice inh 79.2 | GFP chromo cs inactive
CC1CCCC(NC(=O)CSC2CCCCC2)C1C (centres undefined)	none (no result: Mtb BioA inh)
C[C@@H]1CN([C@H](C)CO)C(=O)c2cc(-c3cccc(F)c3)cnc2O[C@@H]1CN(C)C(=O)C1CCCCC1	none (no result: RecA splice inh, Rv3671c inh, UGM FP inh, FadD28 FP inh, Yp Topo-I inh)
CN1C(=O)c2cc(NC(=O)Nc3ccccc3F)ccc2OC[C@H]2O[C@@H](CC(=O)O)CC[C@@H]21	none (no result: RecA splice inh, Rv3671c inh, UGM FP inh, FadD28 FP inh, Yp Topo-I inh)
O=C(CN1C(=O)c2ccccc2C1=O)Nc1cccc2cccnc12	none
N#CC1=C(N)Oc2n[nH]c(-c3ccccc3)c2C1c1cccc(OC(=O)N2CCOCC2)c1 (centres undefined)	RecA splice inh 67.6 | GFP chromo cs 10.1
c1ccc(-c2nnc(-c3ccccn3)nc2NC2CCCCC2)cc1	RecA splice inh 37.9 | GFP chromo cs 22.6
COc1ccc(C2C(C#N)=C(N)Oc3n[nH]c(C)c32)cc1Cn1nnc2ccccc21 (centres undefined)	RecA splice inh 60.5 | GFP chromo cs 13.4

Bioassay records from PubChem.
